Results on 21 compounds are retold here after PubChem BioAssay (Tox21).

SMILES strings stand for the structures. Results filed as inconclusive are left out. Active and inactive are the calls of the source. Unless noted, calls come from the whole dose curve; as a rule, active = well fitted curve in the direction sought with a large enough effect in the repeat runs; inconclusive = weak or mixed curves; inactive = flat fitted curve, though single readings scatter.

The nature of assay [1]: qHTS assay to test for compound auto fluorescence at 535 nm (green) in HEK293 cells (AID 720680). Background: In qHTS, concentration-response curves come from the screen itself.
Assay [2] can be described thus: qHTS assay to test for compound auto fluorescence at 460 nm (blue) in HEK293 cell free culture (AID 720681). The procedure, abridged: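 Test compounds were pinned into cell-free culture medium (DMEM with 10% FBS) and fluorescence was read directly at Ex/Em 405/460 nm. Signals were expressed as fluorescence equivalents of triamterene, with DMSO vehicle as control.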

Assay [3] can be described thus: qHTS assay to test for compound auto fluorescence at 535 nm (green) in HEK293 cell free culture (AID 720682). Summed up:
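Intrinsic compound fluorescence is measured in culture medium containing 10% FBS, with excitation at 485 nm and detection at 535 nm, referenced to fluorescein.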

The nature of assay [4]: qHTS assay to test for compound auto fluorescence at 590 nm (red) in HEK293 cell free culture (AID 720683). The procedure, abridged:
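Tox21 10K library compounds were pinned into cell-free DMEM with 10% FBS and fluorescence was read at excitation 540 nm. Activity is expressed as Rose Bengal sodium equivalency.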

A short description of assay [5]: qHTS assay to test for compound auto fluorescence at 590 nm (red) in HepG2 cell free culture (AID 720684). The procedure, abridged:
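Red fluorescence (540 nm excitation, 590 nm emission) was measured after compound transfer into cell-free MEM supplemented with 10% FBS. Values are equivalencies against Rose Bengal sodium.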

Assay [6] in a line: qHTS assay to test for compound auto fluorescence at 460 nm (blue) in HepG2 cell free culture (AID 720685). The procedure, abridged: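 Compound (23 nL) or DMSO pinned into cell-free MEM with 10% FBS; blue fluorescence read at 405/460 nm excitation/emission, expressed as auto-fluorescence equivalency to triamterene.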
Assay [7] can be described thus: qHTS assay to test for compound auto fluorescence at 535 nm (green) in HepG2 cell free culture (AID 720686).
A short description of assay [8]: qHTS assay to test for compound auto fluorescence at 460 nm (blue) in HepG2 cells (AID 720687). The procedure, abridged: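 Cells (2,000/well in MEM with 10% FBS) attached overnight at 37 C, then were exposed to compound or DMSO for 1 hr at 37 C, 5% CO2. Fluorescence read at Ex/Em 405/460 nm, expressed as triamterene-equivalent signal.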
Assay [9] addresses Glucocorticoid receptor (Homo sapiens) (UniProt P04150). Kind of assay: qHTS assay to identify small molecule agonists of the glucocorticoid receptor (GR) signaling pathway (AID 720691; active = well fitted activation curve with a large enough effect in the signal ratio in the repeat runs, not every such curve was filed as active; the % refers to the signal ratio; note: potency is the fitted concentration of half-maximal effect). The note with it: GR-bla HeLa, beta-lactamase reporter ratio, 18 h; activation: at 62.4 µM (top of the series). The procedure, abridged:
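qHTS in GR-bla HeLa cells: 4 h settling at 37 C/5% CO2, 18 h compound incubation at 37 C, 2 h LiveBLAzer B/G FRET substrate at room temperature, fluorescence intensity measured.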

Glucocorticoid receptor (Homo sapiens), sequence (P04150 whole entry, looked up): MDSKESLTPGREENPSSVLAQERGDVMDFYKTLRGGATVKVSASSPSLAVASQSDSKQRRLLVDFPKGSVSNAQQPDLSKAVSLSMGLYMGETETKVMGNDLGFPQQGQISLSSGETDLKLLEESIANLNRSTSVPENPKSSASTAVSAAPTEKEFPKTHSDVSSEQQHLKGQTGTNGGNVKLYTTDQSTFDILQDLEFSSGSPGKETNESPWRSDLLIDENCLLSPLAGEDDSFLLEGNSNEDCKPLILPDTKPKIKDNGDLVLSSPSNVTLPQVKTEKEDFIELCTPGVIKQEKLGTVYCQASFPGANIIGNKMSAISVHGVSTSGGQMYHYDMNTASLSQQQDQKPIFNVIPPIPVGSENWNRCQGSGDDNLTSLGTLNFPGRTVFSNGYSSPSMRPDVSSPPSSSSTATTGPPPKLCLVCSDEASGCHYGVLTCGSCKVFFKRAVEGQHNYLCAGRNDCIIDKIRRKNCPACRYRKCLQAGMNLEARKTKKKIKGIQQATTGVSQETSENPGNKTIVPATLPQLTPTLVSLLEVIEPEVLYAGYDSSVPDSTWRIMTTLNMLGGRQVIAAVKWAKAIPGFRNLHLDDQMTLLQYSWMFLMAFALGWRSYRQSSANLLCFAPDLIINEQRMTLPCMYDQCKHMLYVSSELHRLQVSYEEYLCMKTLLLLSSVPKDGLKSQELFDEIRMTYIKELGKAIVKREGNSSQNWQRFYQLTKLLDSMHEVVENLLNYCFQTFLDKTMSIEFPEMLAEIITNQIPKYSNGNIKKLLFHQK

Regarding `CS(=O)(=O)NC(=O)CCC/C=C\C[C@H]1C(=O)C[C@@H](O)[C@@H]1/C=C/[C@H](O)COc1ccccc1`, the Potency entry in [1], in assay [2], in [3], in [4], in assay [5] and in [7] was “inactive” in each case. Besides, in assay [9], the Potency entry is “inactive”. Besides, the call in [6] and in assay [8] was inactive.
For `CCC[C@@]1(CCc2ccccc2)CC(O)=C([C@H](CC)c2cccc(NS(=O)(=O)c3ccc(C(F)(F)F)cn3)c2)C(=O)O1`, the Potency entry in [1], in assay [2], in assay [3], in assay [4], in [5] and in [7] was “inactive” each time. Moreover, the Potency result in assay [9] is “inactive”. The call in [6] and in assay [8] was inactive.
As to `CC(=O)O[C@H]1CC[C@@]2(C)C(=CC[C@H]3[C@@H]4CC[C@H](C(C)=O)[C@@]4(C)CC[C@@H]32)C1`, the Potency entry in assay [1], in assay [2], in assay [3], in [4], in [5] and in assay [7] was “inactive” in each case. The Potency entry in assay [9] was “inactive”. Also, the compound was called inactive in assay [6] and in assay [8].
For the compound `CCC(=O)O[C@]1(C(=O)CCl)[C@@H](C)C[C@H]2[C@@H]3C[C@H](F)C4=CC(=O)C=C[C@]4(C)[C@@]3(F)[C@@H](O)C[C@@]21C`, the Potency result in [1], in [2], in [3], in [4], in assay [5] and in assay [7] was “inactive” each time. In addition, the compound was classed as inactive in assay [6] and in [8]. Moreover, in assay [9], the Potency is 0.0007 µM (active).
As to `CCCN(CC)C(CC)C(=O)Nc1c(C)cccc1C` (centres undefined), the Potency result in assay [1], in assay [2], in assay [3], in [4], in assay [5] and in [7] was “inactive” each time. The Potency result in assay [9] is “inactive”. The call in assay [6] and in assay [8] was inactive.
On to `CCN(CC)CCC(=O)N1c2ccccc2Sc2ccc(Cl)cc21`, for which the Potency entry in assay [1], in [2], in assay [3], in assay [4], in assay [5] and in assay [7] was “inactive” throughout. Further, the Potency entry in assay [9] is “inactive”. In addition, the outcome in assay [6] and in assay [8] was inactive.
With `O=c1oc2cc(O)ccc2s1`, the Potency result in assay [1], in assay [2], in assay [3], in [4], in assay [5] and in assay [7] was “inactive” in each case. In addition, in assay [9], the Potency entry is “inactive”. Further, the call in [6] and in [8] was inactive.
As for `CCCOc1ccc2nc(NC(=O)OC)sc2c1`, the Potency result in assay [1], in assay [2], in assay [3], in [4], in [5] and in [7] was “inactive” each time. Besides, in assay [9], the Potency entry was “inactive”. The compound was classed as inactive in assay [6] and in assay [8].
In the case of `O=P(O)(O)OC(CO)CO`, the Potency entry in assay [1], in [2], in assay [3], in [4], in assay [5] and in [7] was “inactive” in each case. Besides, the Potency entry in assay [9] was “inactive”. Moreover, the compound was called inactive in assay [6] and in assay [8].
`O=C(/C=C/c1cccc(F)c1)NC1CC1`: the Potency result in assay [1], in assay [2], in assay [3], in assay [4], in assay [5] and in assay [7] was “inactive” each time. Moreover, in assay [9], the Potency entry is “inactive”. The compound was called inactive in assay [6] and in assay [8].
In the case of `CCC(Cc1c(I)cc(I)c(O)c1I)C(=O)O` (centres undefined), the Potency result in assay [1], in [2], in [3], in [4], in [5] and in assay [7] was “inactive” each time. The Potency entry in assay [9] was “inactive”. Further, the compound was called inactive in [6] and in [8].
Regarding `CC[C@H]1NC(=O)[C@@H](NC(=O)c2ncccc2O)[C@@H](C)OC(=O)[C@H](c2ccccc2)NC(=O)[C@@H]2CC(=O)CCN2C(=O)[C@H](Cc2ccccc2)N(C)C(=O)[C@@H]2CCCN2C1=O`, the Potency entry in assay [1], in assay [2], in assay [3], in assay [4], in [5] and in assay [7] was “inactive” in each case. In addition, the Potency entry in [9] is “inactive”. For the same compound, the result in [6] and in assay [8] was inactive.
Regarding `CNC(=O)[C@H](Cc1c[nH]c2ccccc12)NC(=O)[C@@H](CC(=O)NO)CC(C)C`, the Potency result in assay [1], in [2], in assay [3], in assay [4], in assay [5] and in assay [7] was “inactive” each time. Also, the compound was called inactive in [6] and in assay [8]. In addition, the Potency in assay [9] was 15.1 µM (active).
In the case of `[O]=[Bi][O]C(=O)[O][Bi]=[O]`, the Potency result in assay [1], in assay [2], in assay [3], in assay [4], in assay [5] and in [7] was “inactive” in each case. Moreover, the Potency result in [9] is “inactive”. In addition, the call in assay [6] and in assay [8] was inactive.
Turning to `CN(C)CCCN1c2ccccc2C(C)(C)c2ccccc21`, the Potency entry in assay [1], in assay [2], in assay [3], in assay [4], in assay [5] and in [7] was “inactive” in each case. In addition, in assay [9], the Potency entry was “inactive”. Moreover, the outcome in assay [6] and in assay [8] was inactive.
Turning to `CCCC1C(=O)N2C(N(C)C)=Nc3ccc(C)cc3N2C1=O` (centres undefined), the Potency result in assay [1], in [2], in [3], in [4], in assay [5] and in [7] was “inactive” each time. Besides, the Potency entry in [9] is “inactive”. Further, the outcome in assay [6] and in [8] was inactive.
With `CCCCCCCCCCCCCCCCCC[N+](C)(C)CCC[Si](OC)(OC)OC`, the Potency result in assay [1], in assay [2], in assay [3], in assay [4], in assay [5] and in assay [7] was “inactive” throughout. Moreover, in [9], the Potency result is “inactive”. In addition, the compound was classed as inactive in assay [6] and in assay [8].
With `CC(CN1c2ccccc2Sc2cccnc21)N(C)C` (centres undefined), the Potency result in assay [1], in assay [2], in assay [3], in assay [4], in [5] and in assay [7] was “inactive” each time. Besides, in assay [9], the Potency result was “inactive”. The call in assay [6] and in [8] was inactive.
On to `CC(=O)O[C@H]1CC[C@@]2(C)C(=CC[C@@H]3[C@@H]2CC[C@]2(C)C(c4cccnc4)=CC[C@@H]32)C1`, for which the Potency result in assay [1], in assay [2], in [3], in assay [4], in assay [5] and in [7] was “inactive” in each case. The Potency entry in assay [9] was “inactive”. In addition, the compound was called inactive in assay [6] and in assay [8].
With `CC1=C(/C=C/C(C)=C/C=C/C(C)=C/C(=O)Oc2c(C)c(C)c3c(c2C)CC[C@@](C)(CCC[C@H](C)CCC[C@H](C)CCCC(C)C)O3)C(C)(C)CCC1`, the Potency result in [1], in [2], in assay [3], in [4], in assay [5] and in assay [7] was “inactive” throughout. Besides, in assay [9], the Potency entry is “inactive”. Besides, the result in assay [6] and in [8] was inactive.
For `COc1ccc(C2(C#N)CCC(C(=O)O)CC2)cc1OC1CCCC1` (centres undefined), the Potency result in [1], in assay [2], in assay [3], in assay [4], in assay [5] and in assay [7] was “inactive” in each case. Besides, the Potency entry in [9] was “inactive”. For the same compound, the compound was called inactive in [6] and in assay [8].
